Here are results for 38 molecules from PubChem BioAssay (NCI).

The structures appear in SMILES notation. Several values for one entry are separate records, joined by “and”; a condition that tells them apart may be missing. Identical values can stand only once. About 83,000 compounds went through this panel and 20% of them were active in at least one assay; those are over-represented in the sample as a whole.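 Activity criterion: percent growth below 10, measured after cells in 96-well plates were exposed to a single compound concentration for 48 hours.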 Activity calls are given as the source filed them.

The first test concerns SK-MEL-5 melanoma. Put plainly: NCI-60 one-dose screen, 48 h (100 = growth as untreated, 0 = no growth, -100 = all killed). The following applies: 10 µM unless noted.
Regarding `Oc1cccnc1CN1CCOCC1`, the growth is 106% (inactive) and 98.4% (inactive).

Turning to `COc1cc2c(cc1O)C(=O)CCCC2`, the growth is 102% (inactive).

As for `S=c1nn[nH]n1C1CCCCC1`, the growth is 105% (inactive).

Take `Cc1ccc(NC(=S)N/C=C(\c2ccccc2)S(=O)Cc2ccccc2)c(C)c1` (centres undefined): the growth is 98.7% (inactive).

Consider `O=C(O)/C=C/C=C/c1ccccc1`, for which the growth was 102% (inactive) and 94.7% (inactive).

With `CC(C)(C(=O)c1cccnc1)c1cccnc1`, the growth was 98.4% (inactive) and 106% (inactive).

For the molecule `CCCCCCC(C)CC1=C(O)c2ccccc2C(=O)C1=O` (centres undefined), the growth was 11.9% (inactive).

Take `S=c1ccc2ccccc2[nH]1`: the growth is 100% (inactive) and 104% (inactive).

On to `O=C1C2=C(Nc3cc(Cl)ccc3N2)OC1c1c[nH]c2ccc(COc3ccccc3)cc12` (centres undefined), for which the growth was 81% (inactive).

As for `Oc1ccc(O)c(-c2ccccc2)c1`, the growth was 42.9% (inactive).

Regarding `O=C1C=CC[C@H](/C=C/c2ccccc2)O1`, the growth is 31.7% (inactive) and -11.8% (active).

Regarding `COC(=O)c1nc(=S)[nH]c(C(=O)OC)c1C(=O)c1ccccc1`, the growth is 103% (inactive).

`COc1ccc(COC=O)cc1`: the growth is 104% (inactive).

Turning to `OCCCc1ccccc1`, the growth was 103% (inactive).

With `O=c1[nH]c(=O)c2[nH]c(=O)[nH]c2[nH]1`, the growth is 100% (inactive).

Consider `O=[N+]([O-])c1cccc(N=Cc2ccccc2)c1`, for which the growth is 104% (inactive).

Regarding `O=C(NC(=O)c1ccc(F)c(Cl)c1)NC1CC1`, the growth was 88% (inactive).

As for `COCCCNC1=C(C#N)C(=O)NC(c2cccs2)S1` (centres undefined), the growth is 95.3% (inactive).

Consider `CN(C)c1ccc(C(=N)c2ccc(N(C)C)cc2)cc1`, for which the growth was 7.19% (active) and 22.7% (inactive).

Regarding `Cc1cccc(Cl)c1N`, the growth is 110% (inactive).

As to `ON=C(C1CCCCC1)C1CCCCC1`, the growth was 108% (inactive).

With `CNc1ccc(Cl)cc1S(=O)(=O)c1ccccc1[N+](=O)[O-]`, the growth is 34.4% (inactive) and 95.6% (inactive).

Regarding `Cc1c(O)nc(N)[nH]c1=O`, the growth is 113% (inactive).

On to `Cc1cc(Cl)nc(Nc2ccccc2)n1`, for which the growth is 97.2% (inactive).

Take `CCCC(=O)OCC(COC(=O)CCC)OC(=O)CCC`: the growth is 98.5% (inactive).

As to `COc1ccc2oc3cc(NCCN(C)C)ccc3c(=O)c2c1`, the growth was 93.3% (inactive) and 75.5% (inactive).

As for `N#Cc1c(N)nc2c(c(-c3ccc(Cl)cc3)nn2-c2ccccc2)c1C#N`, the growth was 103% [100 µM] (inactive).

Take `Cc1c(Cl)cc(Cl)c(N)c1Cl`: the growth is 106% (inactive).

Consider `CCOC(=O)c1csc(N)n1`, for which the growth is 108% (inactive) and 101% (inactive).

For the molecule `O=c1[nH]c(=O)n(C2OC(CO)C(O)C2O)cc1I` (centres undefined), the growth was 101% (inactive) and 113% (inactive).

Consider `Cc1cc(NC(=O)NC(=O)c2ccccc2N(C)C)ccc1Oc1ncc(Br)cn1`, for which the growth is 2.16% (active) and 0.678% (active).

Turning to `C(=N\OCCc1ccccc1)/c1ccccn1`, the growth was 113% (inactive) and 111% (inactive).

On to `O=c1[nH]nnc2cc(Cl)ccc12`, for which the growth was 100% (inactive).

For the molecule `CC(CN(C)C)CN1c2ccccc2Sc2ccccc21` (centres undefined), the growth was 87.1% (inactive) and 74% (inactive) and 89.3% (inactive).

On to `CCOP(C)(=O)/C(Cc1ccc(OC)c(OC)c1)=N\O` (centres undefined), for which the growth is 96.1% (inactive).

Consider `O=C(O)COc1ccccc1F`, for which the growth was 95% (inactive).

For `CC(=O)Nc1ccc(OC(C)=O)cc1`, the growth was 92.8% (inactive).

As for `CC(C)(C)OC(=O)NCCc1ccc(N)cc1`, the growth was 99.2% (inactive).

The next test concerns UACC-62 melanoma. Described as above. The following applies: 10 µM unless noted.
As to `S=c1nn[nH]n1C1CCCCC1`, the growth was 113% (inactive).

As for `Cc1ccc(NC(=S)N/C=C(\c2ccccc2)S(=O)Cc2ccccc2)c(C)c1` (centres undefined), the growth is 92.2% (inactive).

On to `CC(C)(C(=O)c1cccnc1)c1cccnc1`, for which the growth is 101% (inactive) and 103% (inactive).

As for `CCCCCCC(C)CC1=C(O)c2ccccc2C(=O)C1=O` (centres undefined), the growth is 29.9% (inactive).

On to `O=C1C2=C(Nc3cc(Cl)ccc3N2)OC1c1c[nH]c2ccc(COc3ccccc3)cc12` (centres undefined), for which the growth was 68.7% (inactive).

Consider `COc1ccc(COC=O)cc1`, for which the growth was 104% (inactive).

On to `O=[N+]([O-])c1cccc(N=Cc2ccccc2)c1`, for which the growth is 103% (inactive).

As to `O=C(NC(=O)c1ccc(F)c(Cl)c1)NC1CC1`, the growth was 99.8% (inactive) and 96.6% (inactive).

As to `COCCCNC1=C(C#N)C(=O)NC(c2cccs2)S1` (centres undefined), the growth was 91.7% (inactive).

With `Cc1cccc(Cl)c1N`, the growth is 103% (inactive).

In the case of `ON=C(C1CCCCC1)C1CCCCC1`, the growth is 91.8% (inactive).

With `CCOC(=O)c1csc(N)n1`, the growth is 93.3% (inactive) and 94.2% (inactive).

With `O=c1[nH]c(=O)n(C2OC(CO)C(O)C2O)cc1I` (centres undefined), the growth was 102% (inactive) and 103% (inactive).

`CCOP(C)(=O)/C(Cc1ccc(OC)c(OC)c1)=N\O` (centres undefined): the growth was 96% (inactive).

In the case of `O=C(O)COc1ccccc1F`, the growth is 101% (inactive).

For the molecule `CC(=O)Nc1ccc(OC(C)=O)cc1`, the growth is 18.5% (inactive) and 108% (inactive).
